Measured values as given in PubChem BioAssay (Tox21).
Results filed as inconclusive are left out. Where a call stands in place of a potency, no number is given. Unmarked numbers belong to inactive results. Activity calls are given as the source filed them. Unless noted, the call rests on the fitted dose curve; in most records, active means well fitted curve in the direction sought with a large enough effect in the repeat runs; inconclusive means weak or mixed curves; inactive means no such curve, though single readings can be large; an effect the other way counts as inactive or inconclusive.

Columns and labels:
[1] = qHTS assay to identify small molecule antagonists of the retinoid acid receptor (RAR) signaling pathway - cell viability counter screen (AID 1159551); further: nearly all actives have a fitted effect of over 35% in size
Summary of the method: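 C3RL4 RARE-luciferase cells, 1,000/well, incubated overnight, then dosed with compound plus 1 uM retinol (final). After 6 hr at 37 C, viability read by CellTiter-Glo ATP luminescence following 30 min at room temperature.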

[2] = qHTS assay to identify small molecule antagonists of the retinoic acid receptor (RAR) signaling pathway (AID 1159552; further: nearly all actives have a fitted effect of over 50% in size)
Summary of the method: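 RARE-luc C3RL4 cells; cpds + 1 uM (final) retinol, 6 hr, 37 C/5% CO2; luciferase reagent, 30 min RT, luminescence readout. Inhibitors of retinol-driven signal scored.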

[3] = qHTS assay to identify small molecule antagonists of the estrogen related receptor (ERR) signaling pathway from Tox21 library - cell viability counter screen (AID 1224834); further: nearly all actives have a fitted effect of over 30% in size; further: potency means the concentration at half of the fitted maximal effect
Summary of the method: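 ERR reporter cells, 2,000 per well, rested 6 h, then exposed to compound in DMSO for 17.5 hours at 37 C. Viability read as fluorescence after 30 min with CellTiter-Fluor.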

[4] = biological target: Luciferin 4-monooxygenase (Photinus pyralis) (UniProt P08659); test: qHTS assay to identify small molecule inhibitors of firefly luciferase (AID 1224835); further: nearly all actives have a fitted effect of over 25% in size; further: potency means the concentration at half of the fitted maximal effect
Chain of Luciferin 4-monooxygenase (Photinus pyralis) (P08659 whole entry, looked up): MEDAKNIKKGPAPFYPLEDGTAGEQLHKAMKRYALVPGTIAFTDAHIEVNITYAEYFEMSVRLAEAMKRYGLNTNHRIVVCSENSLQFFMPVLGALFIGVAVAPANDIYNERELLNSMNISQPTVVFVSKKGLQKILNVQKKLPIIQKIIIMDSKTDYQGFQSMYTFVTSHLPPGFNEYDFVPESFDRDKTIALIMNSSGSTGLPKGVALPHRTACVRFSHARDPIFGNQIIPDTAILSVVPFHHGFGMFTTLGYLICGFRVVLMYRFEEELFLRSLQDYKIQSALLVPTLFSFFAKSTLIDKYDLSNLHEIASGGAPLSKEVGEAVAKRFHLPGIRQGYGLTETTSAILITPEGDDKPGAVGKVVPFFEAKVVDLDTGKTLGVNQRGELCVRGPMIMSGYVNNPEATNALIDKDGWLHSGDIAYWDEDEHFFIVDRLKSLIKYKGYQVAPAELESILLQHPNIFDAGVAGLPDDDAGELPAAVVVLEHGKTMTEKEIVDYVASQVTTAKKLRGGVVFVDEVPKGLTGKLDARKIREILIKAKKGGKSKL
Summary of the method: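 Inhibition of purified Photinus luciferase is measured by luminescence. Substrate levels (D-luciferin, ATP) sit at their KM values. Each compound is tested in a concentration series.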

[5] = qHTS assay to identify small molecule agonists of the constitutive androstane receptor (CAR) signaling pathway - cell viability counter screen (AID 1224836); further: series mostly up to about 92 µM; nearly all actives have a fitted effect of over 45% in size
Summary of the method: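 HepG2 cells stably carrying hCAR and a CYP2B6-2.2kb reporter were plated 4 h, then given compounds at 15 concentrations plus PK11195 (final 0.75 uM). After 23 h at 37 C, viability was read by CellTiter-Fluor fluorescence.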

[6] = qHTS assay to identify small molecule antagonists of the constitutive androstane receptor (CAR) signaling pathway - cell viability counter screen (AID 1224837); further: series mostly up to about 92 µM; nearly all actives have a fitted effect of over 45% in size
Summary of the method: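 HepG2 cells stably carrying hCAR and CYP2B6-2.2kb reporter, stimulated with 50 nM CITCO and compounds at 15 concentrations for 23 h at 37 C. Viability measured by CellTiter-Fluor fluorescence.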

[7] = biological target: Nuclear receptor subfamily 1 group I member 3 (Homo sapiens) (UniProt Q14994); test: qHTS assay to identify small molecule antagonists of the constitutive androstane receptor (CAR) signaling pathway (AID 1224838); further: nearly all actives have a fitted effect of over 40% in size
Chain of Nuclear receptor subfamily 1 group I member 3 (Homo sapiens) (Q14994 whole entry, looked up): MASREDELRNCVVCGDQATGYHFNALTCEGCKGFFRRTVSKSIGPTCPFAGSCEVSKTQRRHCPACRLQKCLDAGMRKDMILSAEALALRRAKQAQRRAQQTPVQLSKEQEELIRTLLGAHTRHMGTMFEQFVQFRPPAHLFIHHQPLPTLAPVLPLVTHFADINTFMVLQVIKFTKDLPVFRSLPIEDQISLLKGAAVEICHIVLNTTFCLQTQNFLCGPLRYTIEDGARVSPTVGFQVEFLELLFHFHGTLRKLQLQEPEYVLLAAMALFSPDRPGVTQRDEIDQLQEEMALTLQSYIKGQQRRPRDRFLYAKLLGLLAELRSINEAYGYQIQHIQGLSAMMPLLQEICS
Summary of the method: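 HepG2 cells stably carrying hCAR and a CYP2B6-2.2kb luciferase reporter, seeded 4 hrs before compound (15 concentrations). Stimulated with 50 nM CITCO for 24 hr at 37 C. ONE-Glo luminescence read after 30 min at room temperature.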

[8] = biological target: Nuclear receptor subfamily 1 group I member 3 (Homo sapiens) (UniProt Q14994); test: qHTS assay to identify small molecule agonists of the constitutive androstane receptor (CAR) signaling pathway (AID 1224839); further: series mostly up to about 92 µM; nearly all actives have a fitted effect of over 15% in size
Summary of the method: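 HepG2 cells stably expressing hCAR and a CYP2B6-2.2kb luciferase reporter were treated with compounds at 15 concentrations plus 0.75 uM PK11195 (final) for 24 h at 37 C; luminescence was read after ONE-Glo addition.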

[9] = qHTS assay to identify small molecule antagonists of the estrogen related receptor signaling pathway with the pleiotropic PPARgamma coactivator (PGC) from Tox21 10K library - cell viability counter screen (AID 1224840; active means well fitted cell-killing curve with a large enough effect in the repeat runs, not every such curve was filed as active; further: nearly all actives have a fitted effect of over 40% in size)
Summary of the method: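 PGC/ERR cells (2,000/well) plated 6 h, then compound-treated for 17.5 h at 37 C. Viability measured by CellTiter-Fluor fluorescence after 30 min at 37 C, multiplexed with the pathway assay.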

[10] = biological target: Thyrotropin receptor (Homo sapiens) (UniProt P16473); test: qHTS assay to identify small molecule agonists of the thyroid stimulating hormone receptor (TSHR) signaling pathway (AID 1224843; calls by dose curve; further: nearly all actives have a fitted effect of over 45% in size)
Chain of Thyrotropin receptor (Homo sapiens) (P16473 whole entry, looked up): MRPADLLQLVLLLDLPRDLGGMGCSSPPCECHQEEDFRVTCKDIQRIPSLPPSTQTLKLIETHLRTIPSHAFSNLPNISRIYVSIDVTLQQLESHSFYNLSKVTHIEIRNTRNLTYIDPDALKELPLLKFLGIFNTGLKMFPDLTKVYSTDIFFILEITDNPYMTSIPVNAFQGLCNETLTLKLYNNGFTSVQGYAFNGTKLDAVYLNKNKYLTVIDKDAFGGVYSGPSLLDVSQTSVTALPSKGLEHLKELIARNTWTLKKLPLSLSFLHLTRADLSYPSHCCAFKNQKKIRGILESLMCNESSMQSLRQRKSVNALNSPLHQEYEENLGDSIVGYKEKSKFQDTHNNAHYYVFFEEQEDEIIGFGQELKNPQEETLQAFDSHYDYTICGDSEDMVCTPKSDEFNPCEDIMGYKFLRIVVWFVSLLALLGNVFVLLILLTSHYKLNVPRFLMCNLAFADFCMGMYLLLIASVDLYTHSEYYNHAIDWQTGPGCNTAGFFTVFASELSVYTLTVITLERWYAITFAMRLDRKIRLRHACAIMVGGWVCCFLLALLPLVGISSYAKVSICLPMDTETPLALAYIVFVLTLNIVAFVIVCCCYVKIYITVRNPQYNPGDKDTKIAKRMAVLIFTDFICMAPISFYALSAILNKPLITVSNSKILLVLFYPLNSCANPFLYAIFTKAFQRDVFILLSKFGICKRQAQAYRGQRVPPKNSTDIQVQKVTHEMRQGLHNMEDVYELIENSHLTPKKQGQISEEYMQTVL
Summary of the method: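 Screening of the Tox21 10K collection used HEK293 cells engineered with TSHR at 800 cells per well. After a 30-min room-temperature compound exposure, HTRF cAMP reagents were added and fluorescence recorded 1 h later.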

[11] = qHTS assay to identify small molecule agonists of the hypoxia (HIF-1) signaling pathway - cell viability counter screen (AID 1224844; calls by dose curve; further: nearly all actives have a fitted effect of over 50% in size; further: potency means the concentration at half of the fitted maximal effect)
Summary of the method: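 HRE-bla ME-180 cells, 2,000/well in 0.5% dialyzed FBS medium, treated 17 h at 37C with compounds. Viability read in the same wells as the bla reporter, by CellTiter-Glo luminescence after 30 min at room temperature.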

[12] = qHTS assay to identify small molecule antagonists of the estrogen related receptor signaling pathway with the pleiotropic PPARgamma coactivator (PGC) from Tox21 10K library (AID 1224841; call rule not given here; further: series mostly up to about 92 µM; actives are mostly falling curves and most rising ones were filed inactive; nearly all actives have a fitted effect of over 50% in size)
Summary of the method: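 PGC/ERR cell line, 2,000 cells/well, pre-incubated 6 hours at 37 C, then exposed to compounds for 18 hours at 37 C; luciferase read with One-Glo luminescence after 30 min at room temperature.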

[13] = qHTS assay to identify small molecule agonists of the estrogen related receptor signaling pathway with the pleiotropic PPARgamma coactivator (PGC) from Tox21 10K library (AID 1224842); further: nearly all actives have a fitted effect of over 15% in size
Summary of the method: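 Luminescence from One-Glo (30 min, room temperature) measured after PGC/ERR cells had 18 h at 37 C with pinned compound (23 nL in DMSO). Cells had been seeded at 2,000 per well and pre-incubated 6 h.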

In the case of CCCC(C)CCC(C)=O (centres undefined), the Potency [1] was “inactive”, the Potency [2] was “inactive” and the Potency [3] was “inactive”. The Potency [4] was “inactive”, the Potency [5] was “inactive” and the Potency [6] was “inactive”. For the same molecule, the Potency [7] was “inactive”, the Potency [8] was “inactive” and the Potency [9] was “inactive”. For the same molecule, the Potency [10] was “inactive” and the Potency [11] was “inactive”.
With CCOC(=O)CN the Potency [1] was “inactive”, the Potency [2] was “inactive” and the Potency [3] was “inactive”. For the same molecule, the Potency [4] was “inactive”, the Potency [5] was “inactive” and the Potency [6] was “inactive”. The Potency [7] was “inactive”, the Potency [8] was “inactive” and the Potency [9] was “inactive”. The Potency [10] was “inactive” and the Potency [11] was “inactive”.
In the case of CCCCCCCCCCc1ccccc1, the Potency [1] was “inactive”, the Potency [2] was “inactive” and the Potency [3] was “inactive”. For the same molecule, the Potency [4] was “inactive”, the Potency [5] was “inactive” and the Potency [6] was “inactive”. The Potency [9] was “inactive”, the Potency [12] was “inactive” and the Potency [13] was “inactive”. The Potency [11] was “inactive”.
For CCCCOCC, the Potency [1] was “inactive”, the Potency [2] was “inactive” and the Potency [3] was “inactive”. For the same molecule, the Potency [4] was “inactive”, the Potency [5] was “inactive” and the Potency [6] was “inactive”. For the same molecule, the Potency [7] was “inactive”, the Potency [9] was “inactive” and the Potency [12] was “inactive”. The Potency [13] was “inactive”, the Potency [10] was “inactive” and the Potency [11] was “inactive”.
For CO[Si](CCCNCCNCCN)(OC)OC, the Potency [1] was “inactive”, the Potency [2] was “inactive” and the Potency [3] was “inactive”. The Potency [4] was “inactive”, the Potency [5] was “inactive” and the Potency [6] was “inactive”. For the same molecule, the Potency [7] was “inactive”, the Potency [9] was “inactive” and the Potency [13] was “inactive”. The Potency [10] was “inactive” and the Potency [11] was “inactive”.
With CC(C)C(=O)OCc1ccccc1 the Potency [1] was “inactive”, the Potency [2] was “inactive” and the Potency [3] was “inactive”. The Potency [4] was “inactive”, the Potency [5] was “inactive” and the Potency [6] was “inactive”. The Potency [8] was “inactive”, the Potency [9] was “inactive” and the Potency [10] was “inactive”. For the same molecule, the Potency [11] was “inactive”.
In the case of CCc1ccc(C)nc1, the Potency [1] was “inactive”, the Potency [2] was “inactive” and the Potency [3] was “inactive”. The Potency [4] was “inactive”, the Potency [5] was “inactive” and the Potency [6] was “inactive”. For the same molecule, the Potency [8] was “inactive”, the Potency [9] was “inactive” and the Potency [10] was “inactive”. For the same molecule, the Potency [11] was “inactive”.
In the case of C=CC(C)C#N (centres undefined), the Potency [1] was “inactive”, the Potency [2] was “inactive” and the Potency [3] was “inactive”. The Potency [4] was “inactive”, the Potency [5] was “inactive” and the Potency [6] was “inactive”. The Potency [7] was “inactive”, the Potency [8] was “inactive” and the Potency [9] was “inactive”. The Potency [11] was “inactive”.
For COc1ccc(C#N)cc1, the Potency [1] was “inactive”, the Potency [2] was “inactive” and the Potency [3] was “inactive”. For the same molecule, the Potency [4] was “inactive”, the Potency [5] was “inactive” and the Potency [6] was “inactive”. For the same molecule, the Potency [7] was “inactive”, the Potency [8] was “inactive” and the Potency [9] was “inactive”. For the same molecule, the Potency [11] was “inactive”.
With Cn1cccc1 the Potency [1] was “inactive”, the Potency [2] was “inactive” and the Potency [3] was “inactive”. The Potency [4] was “inactive”, the Potency [5] was “inactive” and the Potency [6] was “inactive”. For the same molecule, the Potency [9] was “inactive”, the Potency [12] was “inactive” and the Potency [13] was “inactive”. The Potency [10] was “inactive” and the Potency [11] was “inactive”.
For C[C@]12CC[C@H]3C(=CCc4cc(O)ccc43)[C@@H]1CCC2=O, the Potency [1] was “inactive”, the Potency [2] was “inactive” and the Potency [3] was 54.5 µM (active). The Potency [4] was 35.6 µM (active), the Potency [5] was “inactive” and the Potency [6] was “inactive”. For the same molecule, the Potency [7] was “inactive”, the Potency [12] was “inactive” and the Potency [11] was 38.9 µM (active).
For COc1nccnc1CC(C)C, the Potency [1] was “inactive”, the Potency [2] was “inactive” and the Potency [3] was “inactive”. The Potency [4] was “inactive”, the Potency [5] was “inactive” and the Potency [9] was “inactive”. For the same molecule, the Potency [12] was “inactive”, the Potency [10] was “inactive” and the Potency [11] was “inactive”.
